# Active and inactive are the calls of the source. Rule for the calls: active = hit-call score of the fitted dose curve at least 0.9, where 1 is the maximum; inactive = score below 0.9.
# Key:
# [1] = read-out: Tumor necrosis factor receptor superfamily member 6 (Homo sapiens) (UniProt P25445); test: LTEA_HepaRG_FAS: Life Technologies and Expression Analysis (LTEA) Assay for Fas cell surface death receptor (FAS) using HepaRG (AID 2283447); settings: mRNA level, 48 h; actives raise or lower the signal
# In short: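 Differentiated human HepaRG cells, pre-cultured 48 h, were exposed in duplicate for 48 h to 8-point half-log concentrations (top 100 uM, 0.5% DMSO) in serum-free induction medium; FAS mRNA measured by qRT-PCR, normalized to ACTB/GAPDH/POLR2A, bidirectional fit versus DMSO.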
# [2] = read-out: Fatty acid synthase (Homo sapiens) (UniProt P49327); test: LTEA_HepaRG_FASN: Life Technologies and Expression Analysis (LTEA) Assay for Fatty Acid Synthase (FASN) using HepaRG (AID 2283448); settings: mRNA level, 48 h; actives raise or lower the signal
# In short: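 FASN transcript measured by TaqMan qRT-PCR, normalised to three housekeeping genes, after 48 h chemical exposure of HepaRG cells. Eight-point half-log series from 100 uM in 0.5% DMSO, duplicates; gain or loss fitted against vehicle.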
# [3] = read-out: Cyclin D2 (CCND2), CCND2 (gene 894); test: LTEA_HepaRG_CCND2: Life Technologies and Expression Analysis (LTEA) Assay for Cyclin D2 (CCND2) using HepaRG (AID 2283449); settings: mRNA level, 48 h; actives raise or lower the signal;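 note: CCND2 transcript measured by TaqMan qRT-PCR and normalised to three housekeeping genes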
# In short: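 In this HepaRG study, an eight-point concentration series (max 100 uM, 0.5% DMSO) is applied for 48 h. CCND2 mRNA change is derived by qRT-PCR normalised to ACTB, GAPDH and POLR2A.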
# [4] = read-out: Cyclin Dependent Kinase Inhibitor 1A (CDKN1A), CDKN1A (gene 1026); test: LTEA_HepaRG_CDKN1A: Life Technologies and Expression Analysis (LTEA) Assay for Cyclin Dependent Kinase Inhibitor 1A (CDKN1A) using HepaRG (AID 2283450); settings: mRNA level, 48 h; actives raise or lower the signal
# In short: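 Gain or loss of CDKN1A transcript is scored by bidirectional fitting against 0.5% DMSO vehicle. Human HepaRG cultures receive chemicals for 48 h across an 8-point series peaking at 100 uM; expression comes from qRT-PCR.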
# [5] = read-out: Cyclin D1 (CCND1), CCND1 (gene 595); test: LTEA_HepaRG_CCND1: Life Technologies and Expression Analysis (LTEA) Assay for Cyclin D1 (CCND1) using HepaRG (AID 2283451); settings: mRNA level, 48 h; actives raise or lower the signal
# In short: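 Expression change is measured by qRT-PCR in HepaRG cells after 48 h treatment across eight concentrations topping at 100 uM, with duplicate wells and DMSO (0.5%) serving as baseline for bidirectional fitting.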
# [6] = read-out: catalase (CAT), CAT (gene 847); test: LTEA_HepaRG_CAT: Life Technologies and Expression Analysis (LTEA) Assay for catalase (CAT) using HepaRG (AID 2283452); settings: mRNA level, 48 h; actives raise or lower the signal
# In short: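 Differentiated HepaRG cells in serum-free induction medium were dosed 48 h in duplicate, eight half-log concentrations from 100 uM in 0.5% DMSO. Transcript measured by TaqMan qRT-PCR, normalised to ACTB/GAPDH/POLR2A, fitted bidirectionally against DMSO.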
# [7] = read-out: flavin-containing dimethylaniline monooxygenases 3 (FMO3), FMO3 (gene 2328); test: LTEA_HepaRG_FMO3: Life Technologies and Expression Analysis (LTEA) Assay for flavin-containing dimethylaniline monooxygenases 3 (FMO3) using HepaRG (AID 2283453); settings: mRNA level, 48 h; actives raise or lower the signal;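 for AC50: FMO3 transcript by TaqMan qRT-PCR normalized to ACTB GAPDH and POLR2A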
# In short: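 FMO3 transcript quantified by TaqMan qRT-PCR against three housekeeping genes after 48 h chemical exposure of HepaRG cells. Eight-point half-log series, top 100 uM, 0.5% DMSO vehicle; phenobarbital 1mM induction control; up- or down-regulation fitted.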
# [8] = read-out: CFLAR gene, CFLAR (gene 8837); test: LTEA_HepaRG_CFLAR: Life Technologies and Expression Analysis (LTEA) Assay for CFLAR gene using HepaRG (AID 2283455); settings: mRNA level, 48 h; actives raise or lower the signal
# In short: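 Gain- or loss-of-signal changes in CFLAR transcript were fitted bidirectionally relative to 0.5% DMSO. Cells (HepaRG, duplicate wells) were dosed for 48 h across eight half-log concentrations topping at 100 uM; quantitation by TaqMan qRT-PCR.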
# [9] = read-out: Forkhead box O1 (FOXO1), FOXO1 (gene 2308); test: LTEA_HepaRG_FOXO1: Life Technologies and Expression Analysis (LTEA) Assay for Forkhead box O1 (FOXO1) using HepaRG (AID 2283456); settings: mRNA level, 48 h; actives raise or lower the signal
# In short: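 Using one lot of HepaRG hepatic cells kept in 0.5% DMSO, the team applied test chemicals in duplicate, half-log dilutions from 100 uM, for 48 h. Expression, normalised to ACTB/GAPDH/POLR2A, was compared with vehicle in either direction.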
# [10] = read-out: growth arrest and DNA damage 45 (GADD45A), GADD45A (gene 1647); test: LTEA_HepaRG_GADD45A: Life Technologies and Expression Analysis (LTEA) Assay for growth arrest and DNA damage 45 (GADD45A) using HepaRG (AID 2283458); settings: mRNA level, 48 h; actives raise or lower the signal
# In short: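 GADD45A expression was measured by TaqMan qRT-PCR against three housekeeping genes (ACTB, GAPDH, POLR2A) after 48 h treatment of HepaRG cells. Eight-point half-log series up to 100 uM in 0.5% DMSO, run in duplicate.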
# [11] = read-out: Forkhead box O3 (FOXO3), FOXO3 (gene 2309); test: LTEA_HepaRG_FOXO3: Life Technologies and Expression Analysis (LTEA) Assay for Forkhead box O3 (FOXO3) using HepaRG (AID 2283459); settings: mRNA level, 48 h; actives raise or lower the signal
# In short: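 Gene-expression endpoint: FOXO3 transcript level by qRT-PCR in HepaRG cultures treated 48 h with chemicals up to 100 uM (half-log, 0.5% DMSO vehicle).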
# [12] = read-out: ABC Transporter (ABCB1), ABCB1 (gene 5243); test: LTEA_HepaRG_ABCB1: Life Technologies and Expression Analysis (LTEA) Assay for ABC Transporter (ABCB1) using HepaRG (AID 2283460); settings: mRNA level, 48 h; actives raise or lower the signal
# In short: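 Human liver HepaRG line treated 48 h with up to 100 uM compound (eight half-log points, 0.5% DMSO); ABCB1 mRNA change fitted bidirectionally against DMSO controls.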
# [13] = read-out: growth arrest and DNA damage 45 (GADD45B), GADD45B (gene 4616); test: LTEA_HepaRG_GADD45B: Life Technologies and Expression Analysis (LTEA) Assay for growth arrest and DNA damage 45 (GADD45B) using HepaRG (AID 2283461); settings: mRNA level, 48 h; actives raise or lower the signal
# In short: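 Human HepaRG monolayers receive chemicals for 48 h at eight half-log concentrations, highest 100 uM, in 0.5% DMSO. Expression is measured by TaqMan qRT-PCR and normalized to ACTB, GAPDH and POLR2A.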
# [14] = read-out: ABC Transporter (ABCC3), ABCC3 (gene 8714); test: LTEA_HepaRG_ABCC3: Life Technologies and Expression Analysis (LTEA) Assay for ABC Transporter (ABCC3) using HepaRG (AID 2283462); settings: mRNA level, 48 h; actives raise or lower the signal
# In short: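 Transcriptional change of ABCC3 in HepaRG after 48 h treatment, determined by qRT-PCR normalized to endogenous controls. Concentrations spanned eight half-log steps to 100 uM in 0.5% DMSO.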
# [15] = CEETOX_H295R_DOC: CeeTox H295R High-throughput Steroidogenesis Assay for DOC (AID 2283439); settings: actives raise or lower the signal
# In short: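 11-Deoxycorticosterone quantified in medium by MTBE extraction and HPLC-MS/MS after 48 h chemical exposure (0.1% DMSO) of forskolin-primed (10 uM, 48 h) H295R cells. Same-well MTT viability; data fitted bidirectionally against DMSO.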
# [16] = CEETOX_H295R_ESTRADIOL: CeeTox H295R High-throughput Steroidogenesis Assay for Estradiol (AID 2283440); settings: actives raise or lower the signal;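 note: estradiol secreted into medium quantified by LC-MS/MS after dansyl derivatisation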
# In short: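 Readout is estradiol in conditioned medium, quantified by reverse-phase HPLC-MS/MS against a 7-point standard curve. Cells: H295R, forskolin-stimulated, then dosed 48 h in 0.1% DMSO; activity fitted in both directions relative to DMSO.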
# [17] = CEETOX_H295R_ESTRONE: CeeTox H295R High-throughput Steroidogenesis Assay for Estrone (AID 2283441); settings: actives raise or lower the signal
# In short: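 Estrone secreted into medium quantified by LC-MS/MS after dansyl chloride derivatization, following 48 h chemical exposure (0.1% DMSO final) of forskolin-prestimulated (10 uM, 48 h) H295R cells; gain or loss fitted against DMSO; MTT viability in same wells.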
# [18] = CEETOX_H295R_PROG: CeeTox H295R High-throughput Steroidogenesis Assay for Progesterone (PROG) (AID 2283442); settings: actives raise or lower the signal
# In short: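 Measured analyte is progesterone secreted by H295R cells at 48 h of chemical treatment, following 10 uM forskolin priming. Quantitation used HPLC-MS/MS against a 7-point standard curve; cytotoxicity was checked by MTT absorbance.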
# [19] = read-out: Cytochrome P450 (CYP1A1), CYP1A1 (gene 1543); test: LTEA_HepaRG_CYP1A1: Life Technologies and Expression Analysis (LTEA) Assay for Cytochrome P450 (CYP1A1) using HepaRG (AID 2283454); settings: mRNA level, 48 h; actives raise or lower the signal
# In short: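 Using HepaRG cultures with 0.5% DMSO as vehicle, eight-concentration exposures (max 100 uM) lasted 48 h. Transcript levels were measured by TaqMan qRT-PCR and normalized to ACTB, GAPDH and POLR2A.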
# Chain of Fatty acid synthase (Homo sapiens) (P49327 whole entry, looked up): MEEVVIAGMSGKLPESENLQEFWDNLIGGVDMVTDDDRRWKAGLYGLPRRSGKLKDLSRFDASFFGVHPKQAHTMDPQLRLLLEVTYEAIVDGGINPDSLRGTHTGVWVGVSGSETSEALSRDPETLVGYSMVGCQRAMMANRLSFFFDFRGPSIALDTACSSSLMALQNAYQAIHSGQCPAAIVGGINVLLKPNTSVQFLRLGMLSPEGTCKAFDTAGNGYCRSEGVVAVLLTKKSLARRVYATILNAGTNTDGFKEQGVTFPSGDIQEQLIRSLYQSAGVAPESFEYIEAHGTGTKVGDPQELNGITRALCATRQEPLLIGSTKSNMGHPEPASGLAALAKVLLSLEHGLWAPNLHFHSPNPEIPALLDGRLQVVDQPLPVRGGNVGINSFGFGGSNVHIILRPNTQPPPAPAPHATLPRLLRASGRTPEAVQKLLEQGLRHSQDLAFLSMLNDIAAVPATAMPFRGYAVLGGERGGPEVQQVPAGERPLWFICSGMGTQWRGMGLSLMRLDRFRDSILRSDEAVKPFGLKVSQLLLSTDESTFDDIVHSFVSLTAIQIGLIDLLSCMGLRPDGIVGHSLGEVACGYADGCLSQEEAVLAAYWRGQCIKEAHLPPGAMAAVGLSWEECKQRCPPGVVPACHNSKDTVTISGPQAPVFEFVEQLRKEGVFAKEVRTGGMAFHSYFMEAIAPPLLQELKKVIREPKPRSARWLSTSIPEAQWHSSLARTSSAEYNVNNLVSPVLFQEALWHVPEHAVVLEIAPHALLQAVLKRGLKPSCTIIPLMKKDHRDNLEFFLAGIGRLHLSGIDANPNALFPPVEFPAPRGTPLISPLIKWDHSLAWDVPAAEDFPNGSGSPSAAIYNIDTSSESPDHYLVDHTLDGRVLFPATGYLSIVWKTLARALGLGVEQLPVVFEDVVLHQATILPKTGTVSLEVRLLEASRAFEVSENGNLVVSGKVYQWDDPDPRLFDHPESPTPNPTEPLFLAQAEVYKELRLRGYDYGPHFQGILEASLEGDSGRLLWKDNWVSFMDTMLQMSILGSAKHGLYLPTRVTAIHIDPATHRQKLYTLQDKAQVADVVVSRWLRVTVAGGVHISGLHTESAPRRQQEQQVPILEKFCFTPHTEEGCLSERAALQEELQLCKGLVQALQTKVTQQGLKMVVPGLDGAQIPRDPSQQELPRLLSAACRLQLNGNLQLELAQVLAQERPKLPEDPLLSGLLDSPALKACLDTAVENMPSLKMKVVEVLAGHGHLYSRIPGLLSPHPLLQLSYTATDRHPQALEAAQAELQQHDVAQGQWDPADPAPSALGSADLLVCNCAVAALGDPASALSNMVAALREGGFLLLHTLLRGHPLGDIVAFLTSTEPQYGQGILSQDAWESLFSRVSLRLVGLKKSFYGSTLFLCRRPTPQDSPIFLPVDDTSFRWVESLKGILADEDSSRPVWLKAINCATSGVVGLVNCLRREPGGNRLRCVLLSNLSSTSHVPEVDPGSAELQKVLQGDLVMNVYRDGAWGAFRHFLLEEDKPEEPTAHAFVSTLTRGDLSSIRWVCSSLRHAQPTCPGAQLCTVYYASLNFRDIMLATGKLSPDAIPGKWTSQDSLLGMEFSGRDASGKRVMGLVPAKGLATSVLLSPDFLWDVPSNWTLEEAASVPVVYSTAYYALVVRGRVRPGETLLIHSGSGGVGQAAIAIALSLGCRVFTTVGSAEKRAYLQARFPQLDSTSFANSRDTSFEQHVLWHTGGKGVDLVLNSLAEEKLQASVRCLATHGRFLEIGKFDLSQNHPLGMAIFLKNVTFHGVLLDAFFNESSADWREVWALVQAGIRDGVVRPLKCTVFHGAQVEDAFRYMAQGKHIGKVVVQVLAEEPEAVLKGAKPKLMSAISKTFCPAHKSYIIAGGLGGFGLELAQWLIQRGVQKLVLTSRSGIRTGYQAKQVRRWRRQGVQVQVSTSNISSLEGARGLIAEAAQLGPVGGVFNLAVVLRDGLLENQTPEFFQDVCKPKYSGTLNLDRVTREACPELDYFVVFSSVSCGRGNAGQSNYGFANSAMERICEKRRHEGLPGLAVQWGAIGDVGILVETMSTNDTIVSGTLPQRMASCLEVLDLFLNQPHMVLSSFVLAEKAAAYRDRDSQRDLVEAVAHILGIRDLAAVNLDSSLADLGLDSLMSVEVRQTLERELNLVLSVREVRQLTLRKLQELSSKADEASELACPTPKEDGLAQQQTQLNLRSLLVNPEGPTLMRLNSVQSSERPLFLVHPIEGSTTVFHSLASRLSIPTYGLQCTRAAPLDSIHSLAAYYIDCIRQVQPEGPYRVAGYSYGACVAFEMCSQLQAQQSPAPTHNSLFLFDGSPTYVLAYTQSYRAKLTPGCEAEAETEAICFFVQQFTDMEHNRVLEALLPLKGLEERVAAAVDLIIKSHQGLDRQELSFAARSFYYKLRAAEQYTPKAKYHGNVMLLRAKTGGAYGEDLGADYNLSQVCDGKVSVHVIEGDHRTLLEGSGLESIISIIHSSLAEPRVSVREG
smiles,measurement,setting,value
OCCOCCOCCO,outcome,[1],inactive
same,outcome,[2],inactive
same,outcome,[3],inactive
same,outcome,[4],inactive
same,outcome,[5],inactive
same,outcome,[6],inactive
same,outcome,[7],inactive
same,outcome,[8],inactive
same,outcome,[9],inactive
same,outcome,[10],inactive
same,outcome,[11],inactive
same,AC50,[12],0.115 µM (active)
same,outcome,[13],inactive
same,outcome,[14],inactive
CC(C)c1nnc2ccc(-c3ocnc3-c3cc(F)ccc3F)cn12,outcome,[15],inactive
same,outcome,[16],inactive
same,outcome,[17],inactive
same,outcome,[18],inactive
same,outcome,[1],inactive
same,AC50,[2],50 µM (active)
same,outcome,[4],inactive
same,outcome,[5],inactive
same,AC50,[6],50 µM (active)
same,AC50,[7],63.6 µM (active)
same,outcome,[8],inactive
same,outcome,[9],inactive
same,outcome,[10],inactive
same,outcome,[11],inactive
same,outcome,[12],inactive
same,outcome,[13],inactive
same,AC50,[14],50 µM (active)
CCCCCCCCCC,outcome,[1],inactive
same,outcome,[2],inactive
same,outcome,[3],inactive
same,outcome,[4],inactive
same,outcome,[5],inactive
same,outcome,[6],inactive
same,outcome,[7],inactive
same,AC50,[19],50 µM (active)
same,outcome,[8],inactive
same,outcome,[9],inactive
same,outcome,[10],inactive
same,outcome,[11],inactive
same,outcome,[12],inactive
same,outcome,[13],inactive
same,outcome,[14],inactive
Cc1nccn1-c1ccc(Sc2cccc(C3(C(N)=O)CCOCC3)c2)cc1,outcome,[1],inactive
same,AC50,[2],9.48 µM (active)
same,outcome,[3],inactive
same,AC50,[4],12.3 µM (active)
same,outcome,[5],inactive
same,AC50,[6],8.97 µM (active)
same,AC50,[7],9.6 µM (active)
same,AC50,[8],28.3 µM (active)
same,AC50,[9],9.73 µM (active)
same,AC50,[10],10.9 µM (active)
same,outcome,[11],inactive
same,AC50,[12],21 µM (active)
same,AC50,[13],27.3 µM (active)
same,AC50,[14],3.65 µM (active)
OC[C@H]1O[C@@H]2O[C@H]3[C@H](O)[C@@H](O)[C@@H](O[C@H]4[C@H](O)[C@@H](O)[C@@H](O[C@H]5[C@H](O)[C@@H](O)[C@@H](O[C@H]6[C@H](O)[C@@H](O)[C@@H](O[C@H]7[C@H](O)[C@@H](O)[C@@H](O[C@H]1[C@H](O)[C@H]2O)O[C@@H]7CO)O[C@@H]6CO)O[C@@H]5CO)O[C@@H]4CO)O[C@@H]3CO,outcome,[1],inactive
same,outcome,[2],inactive
same,outcome,[3],inactive
same,outcome,[4],inactive
same,outcome,[5],inactive
same,outcome,[6],inactive
same,outcome,[7],inactive
same,AC50,[19],26.2 µM (active)
same,outcome,[8],inactive
same,outcome,[9],inactive
same,outcome,[10],inactive
same,outcome,[11],inactive
same,outcome,[12],inactive
same,outcome,[13],inactive
same,outcome,[14],inactive
OC(CCl)CCl,outcome,[1],inactive
same,outcome,[2],inactive
same,outcome,[3],inactive
same,outcome,[4],inactive
same,outcome,[5],inactive
same,outcome,[6],inactive
same,outcome,[7],inactive
same,AC50,[19],50 µM (active)
same,outcome,[8],inactive
same,outcome,[9],inactive
same,outcome,[10],inactive
same,outcome,[11],inactive
same,outcome,[12],inactive
same,outcome,[13],inactive
same,outcome,[14],inactive
O=C(O)c1cccc(C[C@@H]2COc3ccc(OCc4nc5cc(F)ccc5s4)cc3[C@@H]2O)c1,outcome,[1],inactive
same,AC50,[2],85.5 µM (active)
same,outcome,[3],inactive
same,outcome,[4],inactive
same,outcome,[5],inactive
same,AC50,[6],50 µM (active)
same,outcome,[7],inactive
same,AC50,[19],33.4 µM (active)
same,outcome,[8],inactive
same,outcome,[9],inactive
same,outcome,[10],inactive
same,outcome,[11],inactive
same,outcome,[12],inactive
same,outcome,[13],inactive
same,AC50,[14],79.3 µM (active)
